# Laboratory results reported in PubChem BioAssay AID687014 (The Scripps Research Institute Molecular Screening Center, 2013).
# The campaign covered roughly 370,000 compounds. About 6,800 (1.8%) were called active.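 The calls were made as follows: active = activation above a cutoff set at the mean of all screened compounds plus 3 SD (cut at about 10% in these data); inactive = the rest.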 Many of the other results were omitted from the sample, so actives are more common in it than they were.
# System: Nuclear hormone receptor DAF-12 (Heterodera glycines), GAL4 fusion
# Experiment: hgDAF-12 GAL4 fusion reporter activation – cell-based, luminescence, HEK293, UAS-luciferase, primary screen (AID 687014);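 also: 0% = DMSO wells and 100% = sodium butyrate wells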
# Details: HEK293 GAL4-hgDAF12 UAS-luciferase reporter, agonist luminescence; at 6.8 µM; active compounds read high; normalized to butyrate control
row,SMILES,activation
1,N#Cc1ccc(OCCCN2CCC(C(O)(c3ccccc3)c3ccccc3)CC2)c(F)c1,0.54% (inactive)
2,O=C(CCc1ccccc1F)N1CCN(c2ccccc2)CC1,0.77% (inactive)
3,CC(C)Oc1ccc(C(=O)NCC(=O)Nc2ccc3c(c2)CCC3)cc1,2.22% (inactive)
4,O=C1C(C=NCC2CCCO2)=C(O)c2ccccc21 (stereo not given),13.2% (active)
5,Cc1cc(=O)[nH]c(SCC(=O)Nc2ccc(F)cc2F)n1,2.35% (inactive)
6,Cc1cccc(Cn2cnc3c(N)c(C)c(C)cc32)c1,-4.28% (inactive)
7,COCCNC(=O)Cn1cc2c(n1)CCCCC2,0.5% (inactive)
8,O=C(Nc1ccccc1Cl)c1ccc2nsnc2c1,12.6% (active)
9,CC(=O)Nc1ccc(C(=O)CSc2nc3ccc(C)cc3[nH]2)cc1,8.98% (inactive)
10,CC(C)Cn1c(SCC(=O)Nc2ccc(Cl)cc2F)nc(O)cc1=O,-0.64% (inactive)
11,CCOC(=O)c1cn[nH]c1NC(=S)Nc1ccccc1,15.5% (active)
12,COC(=O)c1sc(NC(=O)COC(=O)C2CCC2)c(C(=O)OC)c1C,0.97% (inactive)
13,COc1cccc(/C=C/C(=O)Nc2ccc3c(c2)OCCO3)c1,16.9% (active)
14,O=C1CSc2ccc(C(=O)NCc3ccccn3)cc2N1,3.35% (inactive)
15,O=C(c1ccc(Cl)cc1)n1cnc2ccccc21,0.03% (inactive)
16,COC(=O)C1=C(C)N(Cc2cccc(C(F)(F)F)c2)C(=NCc2ccccc2)NC1c1ccccc1C(F)(F)F (stereo not given),-1.64% (inactive)
17,COc1ccc(C(=O)C2CCCN(C(=O)c3cc(C)on3)C2)cc1F (stereo not given),-1.33% (inactive)
18,COC(=O)c1ccc(CSc2nnc(NC(C)C)s2)cc1,-0.67% (inactive)
19,CC(Sc1nnc(Cc2ccc([N+](=O)[O-])cc2)o1)C(N)=O (stereo not given),-0.65% (inactive)
20,O=C(Oc1cccc(NC2=NS(=O)(=O)c3ccccc32)c1)c1ccncc1,-1.92% (inactive)
21,CC(=O)c1ccc(NC(=O)CSC(=S)N2CCCC2)cc1,7.4% (inactive)
22,COc1ccc(-c2cn3cccnc3n2)cc1,14.7% (active)
23,COC(=O)[C@H](C(C)C)N(CCCc1cn(Cc2ccccc2)nn1)S(=O)(=O)c1ccc(F)cc1Br,-3.54% (inactive)
24,CC(C)Oc1ccc(/C=C(\NC(=O)/C=C/c2ccco2)C(=O)NCCc2nc3ccccc3[nH]2)cc1,-4.59% (inactive)

row,SMILES,activation
1,O=C(COc1cccc(F)c1)Oc1ccc(C(=O)c2ccccc2)cc1,3.93% (inactive)
2,CC(/C=N/NC(=O)c1cc(-c2ccc3ccccc3c2)n[nH]1)=C\c1ccco1,20.6% (active)
3,COc1ccc(CN2C[C@H]3CON(C)[C@H]3C[C@H]2c2ccc(-c3cccc(F)c3)cc2)cc1,-1.7% (inactive)
4,CCN(CC)S(=O)(=O)c1cccc(NC(=O)c2ccc(S(=O)(=O)N3CCCC3)cc2)c1,-4.53% (inactive)
5,O=C(Nc1ccccc1F)c1ccc2c(c1)OCO2,11.2% (active)
6,CN1OC[C@@H]2CN[C@H](c3ccc(-c4ccccc4)cc3)C[C@@H]21,10.5% (active)
7,C=CCc1c(C)nc2cc(-c3ccccc3)[nH]n2c1=O,11.2% (active)
8,O=C(CSc1nc2ccccc2c(=O)n1Cc1ccc(F)cc1)NCC1CCCO1 (stereo not given),0.43% (inactive)
9,COCC1CCCN(Cc2nc(-c3ccc4c(c3)OCO4)no2)C1 (stereo not given),6.75% (inactive)
10,Cc1cc(C)cc(N(CC(=O)NC2CCCC2)C(=O)CCC(=O)Nc2cc(C)on2)c1,-1.1% (inactive)
11,CCCN(CCC)C(=O)C1c2ccccc2Oc2ccccc21,-0.5% (inactive)
12,Cc1ccccc1N1CC(c2nc3ccccc3[nH]2)CC1=O (stereo not given),0.19% (inactive)
13,FC(F)(F)c1cccc(-c2nc3ccccc3n2C(c2ccccc2)c2nc3ccccc3[nH]2)c1 (stereo not given),10.7% (active)
14,COc1ccc(C=C(C#N)C#N)c(CSc2ccccn2)c1,-4.02% (inactive)
15,CCCCCCc1cc2cc(-c3nnc(-c4cccc(OC)c4)o3)c(=O)oc2cc1O,4.05% (inactive)
16,COc1ccc2cc(CCl)c(Cl)nc2c1,5.31% (inactive)
17,COc1ccc(Cn2ccc3ccc(-c4ccc5ccn(Cc6ccccc6C)c5c4)cc32)cc1,8.22% (inactive)
18,COC(=O)C1CN(CC(C)C)CCS(=O)(=O)N1Cc1ccc(C)cc1 (stereo not given),-0.71% (inactive)
19,Cn1c(N)c(C(=O)COC(=O)c2ccccc2NCc2ccco2)c(=O)n(C)c1=O,-0.34% (inactive)
20,O=C(CSc1nc2ccccc2n1Cc1ccccc1)NNC(=S)Nc1ccccc1,-0.74% (inactive)
21,FC(F)(F)c1cccc(NC(=S)OC2CCC23CCC(c2ccccc2)CC3)c1 (stereo not given),2.72% (inactive)
22,CCOc1ccc(NC(=O)C2CCCN(C(=O)Nc3ccccc3)C2)cc1 (stereo not given),1.89% (inactive)
23,N#Cc1c(NC(=O)C2CC(Cl)=CCC2C(=O)O)sc2c1CCCCC2 (stereo not given),-1.72% (inactive)
24,O=C(CCCOc1ccccc1)NNC(=O)c1ccc(Cl)cc1,-0.32% (inactive)

row,SMILES,activation
1,COC(=O)[C@H](Cc1ccccc1)NC(=O)Nc1ccc(S(N)(=O)=O)cc1,-0.11% (inactive)
2,Cc1ccc(NC(=O)c2sccc2C)cc1[N+](=O)[O-],14.2% (active)
3,Nc1ncnc2c1ncn2[C@@H]1O[C@H](C(=O)N2CCSC2)[C@@H](O)[C@H]1O,-0.23% (inactive)
4,C=CCN1C(=O)[C@H](CC(=O)N2CCN(C(=O)OCC)CC2)[C@@]2(C(=O)OCC)CCCC=C12,0.53% (inactive)
5,Oc1ccccc1-c1cc(-c2ccc(Cl)cc2)n[nH]1,20.1% (active)
6,O=C(c1ccco1)N1CCN=C1SCc1cccc(Cl)c1,-5.1% (inactive)
7,Cc1nn(C(=O)c2ccoc2C)c(N)c1-c1ccccc1,12.5% (active)
8,COc1cccc(CNC(=O)[C@H]2CCCN2C(=O)[C@H]2CCCN2C(=O)c2cc(F)cc(F)c2)c1,0.08% (inactive)
9,COC(=O)C(C(=O)OC)c1ccccc1NS(=O)(=O)c1cccc2ccccc12,-2.1% (inactive)
10,Cc1cccc(NC(=O)Cc2ccc(Br)cc2)n1,3% (inactive)
11,CCOc1ncccc1C(=O)Nc1ccc2c(c1)OCCO2,-3.84% (inactive)
12,CCOc1cc(/C=N/O)ccc1OCc1ccccc1F,1.1% (inactive)
13,CCCCOCCCNC(=O)C[C@H]1C[C@@]2(C(=O)OC)C(=C[C@H](COCc3ccccc3)O[C@@H]2C)N(Cc2cccc3ccccc23)C1=O,5.41% (inactive)
14,C[C@@H]1CN([C@@H](C)CO)C(=O)c2c(c3ccccc3n2C)-c2ccccc2CO[C@H]1CN(C)C(=O)C1CC1,0.34% (inactive)
15,O=C(CSc1cccc[n+]1[O-])NCCCc1ccccc1,1.17% (inactive)
16,O=C(Nc1ccc2c(c1)CCC2)c1ccc(Br)s1,19.2% (active)
17,Cc1ccc(NC(=O)c2ccc(Cl)nc2)cc1S(=O)(=O)N1CCOCC1,3.09% (inactive)
18,CN(CC(=O)Nc1ccc(Cl)cc1)C(=O)c1ccc(COc2ccccc2)cc1,0.13% (inactive)
19,CCn1c(SCC(C)=O)nc2sc3c(c2c1=O)CCCC3,-0.6% (inactive)
20,CCOC(=O)[C@]12CCCCC/C=C\1N(Cc1ccc(OC)cc1)C(=O)[C@H]2CC(=O)NCCCN1CCCC1=O,3.26% (inactive)
21,COc1ccc(CSc2nnc(-c3cccc(C)c3)n2C)cc1,-0.32% (inactive)
22,Cc1c(C(=O)Nc2ccccc2)sc2nc3n(c(=O)c12)CCCCC3,10.5% (active)
23,C/C(=N\NC(=O)C(N)=O)c1ccc2c(c1)OCCO2,4.44% (inactive)
24,COC(=O)[C@]12C[C@H](CC(=O)NCCc3ccccc3OC)C(=O)N(Cc3ccco3)C1=C[C@H](C(C)C)O[C@@H]2C1CC1,1.21% (inactive)

row,SMILES,activation
1,Cc1ccc(S(=O)(=O)NCC(=O)Nc2ccc3c(c2)OCCO3)cc1,-3.96% (inactive)
2,N#CCSc1nc2ccc(N3CCOCC3)cc2c(=O)n1CCc1ccccc1,-1.34% (inactive)
3,C[C@@H](CN1C2=NC[C@@H](Cc3ccccc3)N2C[C@H]1Cc1ccc(O)cc1)NC(=O)CCC1CCCCC1,1.3% (inactive)
4,O=C(COc1cccc(-n2cnnn2)c1)NCCC1=CCCCC1,-1.74% (inactive)
5,O=Cc1cn(-c2ccccc2)nc1-c1ccccn1,-0.68% (inactive)
6,COc1ccccc1NS(=O)(=O)c1ccc(C)c(C(=O)NNC(=O)c2csc(N3CCOCC3)n2)c1,-0.05% (inactive)
7,COc1ccccc1N1CCN(/N=C/c2ccc(O)cc2O)CC1,13% (active)
8,Cn1ncc(Br)c1C(=O)NC1CCCC1,2.19% (inactive)
9,Cc1ccccc1CC1(CO)CCCN(C(=O)c2cc(-c3ccccc3)no2)C1 (stereo not given),-2.47% (inactive)
10,CC(=O)N1CCCN(C2=Nc3ccccc3Sc3ccccc32)CC1,-3.68% (inactive)
11,C/C(=N/NC(=S)Nc1ccccc1)c1ccc2c(c1)OCO2,10.2% (inactive)
12,Cc1nonc1NC(=O)c1oc2ccccc2c1C,4.37% (inactive)
13,O=C1C(=O)N(Cc2ccc(-c3ccsc3)cc2)c2ccc(OC(F)(F)F)cc21,-4.58% (inactive)
14,CCCCOc1ccc(-c2nnc(-c3ccco3)o2)cc1,11.3% (active)
15,O=C(NCc1ccccc1)[C@@H]1CCCN1C(=O)[C@H]1CCCN1C(=O)c1cccc(Cl)c1,2.12% (inactive)
16,O=C(NC1CCCC1)C1CSCCS(=O)(=O)N1Cc1ccccc1 (stereo not given),2.17% (inactive)
17,O=C(CCSc1ccccc1)N1CCN(c2ccccc2F)CC1,14.2% (active)
18,O=C(c1cnn2ccccc12)N1CCc2ccccc21,16.5% (active)
19,Cc1cccc(NC(=O)c2cc3c(C)nn(-c4ccccc4)c3s2)c1,3.47% (inactive)
20,N#CC1=C(N)N(c2ccc(F)cc2)C(=O)C1,-1.83% (inactive)
21,CC(C)=CCN1CCN(Cc2ccc(Oc3ncccn3)cc2)CC1CCO (stereo not given),3.6% (inactive)
22,Cc1ccnc(N2C(=O)c3ccc([N+](=O)[O-])cc3C2=O)c1,0.65% (inactive)
23,COc1ccc(NC(=O)c2cc([N+](=O)[O-])ccc2NC(=O)CNC2CCCCC2C)c(OC)c1 (stereo not given),1.77% (inactive)
